# DAX1 inh-1 – NR0B1 (DAX1) inhibition. P51843. HEK293 Gal4-DAX1 luciferase reporter, luminescence. inhibition, % at 6.75 µM. 340,000 tested, 0.99% active;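 active = inhibition above the mean over all tested compounds plus 3 SD, cut at about 4.2% in these data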;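 note: 0% = DAX1-transfected cells with DMSO and 100% = empty-vector control cells with DMSO; inhibition shows as a rise in luminescence from relieved DAX1 repression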
# Target sequence (P51843 207-470 limits assumed): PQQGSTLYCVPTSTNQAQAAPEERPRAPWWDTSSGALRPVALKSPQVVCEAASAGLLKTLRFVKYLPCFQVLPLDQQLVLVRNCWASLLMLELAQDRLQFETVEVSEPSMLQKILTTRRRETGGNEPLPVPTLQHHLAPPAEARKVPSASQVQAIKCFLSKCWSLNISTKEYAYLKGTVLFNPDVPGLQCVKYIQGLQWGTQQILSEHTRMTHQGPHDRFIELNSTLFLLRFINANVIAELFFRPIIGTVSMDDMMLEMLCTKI
# DAX1 inh-2 – DAX1 (NR0B1) inhibition, primary screen. 370,000 tested, 1.1% active. inhibition, % at 6.8 µM. HEK293T StAR-luciferase reporter, SF-1/DAX-1 repression relief. AID 652010;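 active = inhibition above the mean over all tested compounds plus 3 SD, cut at about 3.6% in these data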;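 note: 0% = DAX-1 cells with DMSO and 100% = cells lacking DAX-1 with DMSO; higher inhibition means more luminescence from relief of DAX-1 repression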
# ssDAF12 agonist – S. stercoralis DAF-12 activation, primary screen; HEK293 ssDAF-12/GRIP1 lit1-tk-luc reporter, luminescence; % of 3 µM dafachronic acid response; activation, % at 6.8 µM; 370,000 tested, 1% active; AID 652126;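 active = activation above the mean over all tested compounds plus 3 SD, cut at about 0.9% in these data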;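 note: 0% = DMSO-only wells and 100% = 3 µM delta7-dafachronic acid wells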
# hcDAF12 agonist – activates DAF-12 receptor from parasite H. contortus; AID 652067; 370,000 tested, 1.4% active; activation, % at 6.8 µM; HEK293 hcDAF-12 lit1-tk-luc reporter, luminescence; 0% DMSO, 100% Δ7-dafachronic acid;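 active = activation above the mean of all tested compounds plus 3 SD, cut at about 5.5% in these data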;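 note: 100% = response to 3 µM Δ7-dafachronic acid high control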
# hgDAF-12 ag – agonists of H. glycines DAF-12 nuclear receptor | HEK293 GAL4-hgDAF12 UAS-luciferase reporter, agonist luminescence; normalized to butyrate control | activation, % at 6.8 µM | 370,000 tested, 1.8% active;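 active = activation above a cutoff set at the mean of all screened compounds plus 3 SD, cut at about 10% in these data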;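 note: 0% = DMSO wells and 100% = sodium butyrate wells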
# * = called active by the depositor; . = not tested or not shown. An excerpt weighted towards active compounds, which were near 4.1% of everything screened.
SMILES,DAX1 inh-1,DAX1 inh-2,ssDAF12 agonist,hcDAF12 agonist,hgDAF-12 ag
O=C(/C=C/c1ccc(O)cc1)c1ccccc1,3,1,-1,1,9
CN(Cc1ccc(C(C)(C)C)cc1)C(=O)C1CCN(C(=O)Nc2ccccc2)CC1,7.6*,-2,-1,-3,-3
O=C(NN=Cc1ccc(OC(F)F)cc1)c1ccc(NS(=O)(=O)c2cccs2)cc1,2,3,-1,-1,3
O=S(=O)(c1ccc(F)cc1)c1nc(-c2ccccc2)oc1N1CCOCC1,-1,0,0,0,3
COc1ccc(C2CC(c3ccc(OC)c(OC)c3)=NN2S(C)(=O)=O)cc1 (stereo not drawn),4.6*,2,0,4,13*
CC(=O)c1ccc(S(=O)(=O)N(C)CCCC(=O)NCc2ccc3c(c2)OCO3)cc1,0,-2,-1,-1,-1
Cc1cc(OCC(=O)OCC(=O)NC2CCCCCC2)ccc1Cl,0,1,-1,0,-1
OCC1CCCN(C(=S)Nc2ccc(Nc3ccccc3)cc2)C1 (stereo not drawn),5.7*,2,0,3,16*
C/C(=N/NC(=O)c1ccco1)c1cccc(NC(=O)c2ccc(C)s2)c1,2,2,0,5,12*
O=C(CSc1nccc(=O)[nH]1)Nc1ccc2c(c1)OCCO2,4.8*,1,0,2,11*
CC(=O)Nc1ccc(NC(=O)CSc2ccc(C)cc2)cc1,0,0,-1,-1,1
COc1ccc(/C=N/NC(=O)c2ccccc2OC)cc1COc1ccccc1[N+](=O)[O-],2,-1,1.4*,1,0
O=C(N/N=C/c1cc(Cl)ccc1O)c1ccccc1Br,-2,0,1.5*,-3,-4
Nc1c(/C=C2\C=Nc3ccccc32)c(=O)nc2sc(CC(=O)N3CCOCC3)nn12,1,3.7*,0,5,6
Cc1cc(C(=O)NCCCN(C)C)c2ccccc2n1,2,0,-1,-1,0
COC(=O)c1ccc2nc(-c3ccc(Cl)cc3)c(CC3CCCCC3)n2c1,.,1,1,3,4
COc1cc2c(cc1OC)C(NC(=O)C(F)(F)F)CNC2=O (stereo not drawn),-1,1,-2,-1,13*
S=C(c1ccc(-c2cccc(Cl)c2)o1)N1CCOCC1,3,4,0,6,13*
CCCn1nnc(NC(=O)c2sc3ccccc3c2Cl)n1,1,2,-1,1,5
COC(=O)CCC(=O)OC1(C)C(=O)C=C2C=C(C3CC3)N(CCc3c[nH]c4ccccc34)C=C2C1=O (stereo not drawn),0,0,0,6.3*,1
O=C(/C(=C(\[O-])c1ccccc1)[n+]1ccc2ccccc2c1)c1ccc([N+](=O)[O-])cc1,0,0,0,5,1
Cc1cc(/C=C(\C#N)C(=O)OCC#N)c(C)n1CC(C)C,1,0,-1,0,2
N#Cc1ccc(Cl)cc1NC(=O)CN1C(=O)C(=O)N(CCC2=CCCCC2)C1=O,0,0,1.2*,4,2
CCCN(C(=O)c1nc2nc(C)cc(C)n2n1)c1c(N)n(Cc2ccccc2)c(=O)[nH]c1=O,2,3.8*,-1,-2,-1
Cn1cc(Br)c(C(=O)NNC(=O)c2ccccc2)n1,0,0,-2,-2,0
SMILES,DAX1 inh-1,DAX1 inh-2,ssDAF12 agonist,hcDAF12 agonist,hgDAF-12 ag
CCN(CC)c1ccc(/C=N/NC(=O)c2ccoc2C)c(O)c1,2,-2,0,4,12*
CCCn1c(SCC(=O)Nc2ccccc2Oc2ccccc2)n[nH]c1=O,-1,0,-2,-2,-2
COc1ccccc1OCCSc1nc2ccccc2n1CC(O)CO (stereo not drawn),4.7*,1,-1,1,0
Cc1cc(C)c(C)c(S(=O)(=O)NCC(=O)N2CCCC2)c1C,1,0,0.9*,-3,1
CCCCCn1cnc2sc(-c3ccccc3)cc2c1=O,0,1,-1,0,4
O=C(Nc1ccc(F)cc1F)C1(c2cccs2)CCOCC1,4.5*,-1,0,-1,0
Cn1cc(CCOCc2ccccn2)c2ccccc21,.,3.6*,1,1,5
CCS(=O)(=O)N(C)C[C@@H]1OCc2ccccc2-c2c(n(C)c3ccccc23)C(=O)N([C@H](C)CO)C[C@@H]1C,.,-1,-1,-2,-3
CCN(CC)c1ccc(C=NNC(=O)Cc2cc(=O)[nH][nH]2)c(O)c1,.,0,-2,1,0
Cc1ccc(-n2c(Cc3cccs3)nnc2SCC(=O)Nc2cccc3ccccc23)cc1,.,-1,-2,-2,2
COCCCNC(=O)C[C@H]1C[C@@]2(C(=O)OC)C(=C[C@H](C(C)C)O[C@@H]2C2CC2)N(CCC2=CCCCC2)C1=O,.,0,-1,-2,-1
Cc1cccc(NNC(=S)Nc2c(C)cccc2C)c1,-1,0,-1,-1,-2
O=S(=O)(Nc1ccccn1)c1ccc(Cl)cc1,0,0,-2,-1,0
Cc1nc(/C=C/c2ccccc2)[nH]c(=O)c1-c1ccccc1,3,2,0,5,12*
COc1ccc(NC(=O)C(NC(=O)Cc2cccs2)c2ccc(C)cc2)cc1 (stereo not drawn),4.7*,0,-1,-1,7
COc1cc(O)c(C(CC(=O)N2CC(C)OC(C)C2)c2ccc3c(c2)OCO3)c(OC)c1 (stereo not drawn),.,.,-1,-2,-2
CCCOc1ccccc1/C=C(\C#N)C(=O)Nc1cccnc1,5.0*,0,-1,0,4
O=c1[nH]c(/C=C\c2cccc(F)c2)nc(O)c1[N+](=O)[O-],1,0,-1,0,0
O=C(Nc1nnc(SCc2ccccc2F)s1)c1ccco1,-1,0,-2,0,0
CCOc1ccc(-n2c(SC/C=C/c3ccccc3)nnc2-c2ccco2)cc1,.,-1,-2,-2,4
CCC[C@H]1[C@@H](OC(=O)Oc2ccc([N+](=O)[O-])cc2)CC[C@@]23CCCN2C(=O)CCC[C@@H]13,.,.,0,-1,-1
C=C(CO)C1Cc2cc(C(C)=O)ccc2O1 (stereo not drawn),4.3*,-1,-1,0,0
CCOC(=O)N[C@@H](Cc1cccnc1)C(=O)N1CCC[C@H]1C(=O)NC1CCCC1,.,1,-1,1,4
Cc1ccc(C(=O)N(C)[C@H]2C[C@H]3c4[nH]c5c(-c6ccccc6)cccc5c4CCN3C(=O)[C@H]2[C@H](C)O)cc1,.,0,-1,1,3
CC(C)(C)c1ccc(C(=O)NCCN2CCCC2)cc1,1,0,1.1*,1,2
Nc1[nH]c(C(=O)c2ccccc2)c(-c2ccc(Cl)cc2)c1C(=O)c1c[nH]c2ccccc12,.,1,0,2,6
Cc1ccccc1CN1CCCCC(NC(=O)Nc2ccccc2-c2ccccc2)C1=O (stereo not drawn),.,-1,-2,-3,-1
